# According to PubChem BioAssay (NCI):
# About 79,000 compounds went through this panel and 15% of them were active in at least one assay; those are over-represented in the sample as a whole. Unmarked numbers belong to inactive results. Calls of active or inactive are those of the source. Rule as the data show it: active = growth inhibition above about 70%; inactive = the rest.
# Assays:
# [1] = NCI Yeast Anticancer Drug Screen. Data for the rad50 strain (AID 155);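 also: 0% = growth of vehicle-only cultures of the same strain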; conditions: S. cerevisiae rad50 strain growth inhibition, active compounds read high
# Summary of the method: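 Cells are treated with compound, grown, and their growth is then scored against vehicle-only cultures of the same repair-deficient yeast strain.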
# [2] = NCI Yeast Anticancer Drug Screen. Data for the mec2-1 strain (AID 157); conditions: S. cerevisiae mec2-1 strain, active compounds read high
# Summary of the method: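 Using mec2-1 yeast: add compound, measure growth, express inhibition versus vehicle-treated cultures.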
# [3] = NCI Yeast Anticancer Drug Screen. Data for the sgs1 mgt1 strain (AID 161);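 also: 0% = growth of cultures given vehicle only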; conditions: S. cerevisiae sgs1 mgt1 strain, active compounds read high
# Summary of the method: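 This yeast growth screen uses a strain with defined DNA-repair lesions; compound-treated growth is compared with vehicle-treated growth.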
# [4] = NCI Yeast Anticancer Drug Screen. Data for the cln2 rad14 strain (AID 165);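 also: 0% = growth equal to vehicle treated cultures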; conditions: S. cerevisiae cln2 rad14 strain, active compounds read high
# Summary of the method: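 Yeast strain cln2 rad14, bearing defects in cell cycle control and DNA repair, serves as the test system; values reflect growth inhibition compared with vehicle.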
# [5] = NCI Yeast Anticancer Drug Screen. Data for the bub3 strain (AID 167); conditions: S. cerevisiae bub3 mutant strain, active compounds read high
# Summary of the method: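 Part of a panel of yeast mutants defective in DNA damage repair or cell cycle regulation. Each strain is grown with compound, and inhibition is calculated relative to solvent-treated cultures.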
# [6] = NCI Yeast Anticancer Drug Screen. Data for the mlh1 rad18 strain (AID 175); conditions: S. cerevisiae mlh1 rad18 strain growth inhibition, active compounds read high
# Summary of the method: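 Steps: expose repair-defective yeast to compound; measure growth; express inhibition against vehicle-treated controls.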
# [7] = at 5.0 µM (retest, dose inferred, filed as 0.5)
# [8] = at 50.0 µM (retest, dose inferred, filed as 5.0)
Structure (SMILES),"growth inhibition [1, 7]","growth inhibition [1, 8]",growth inhibition ([1]; at 50.0 µM),"growth inhibition [2, 7]","growth inhibition [2, 8]",growth inhibition ([2]; at 50.0 µM),"growth inhibition [3, 7]","growth inhibition [3, 8]",growth inhibition ([3]; at 50.0 µM),"growth inhibition [4, 7]","growth inhibition [4, 8]",growth inhibition ([4]; at 50.0 µM),"growth inhibition [5, 7]","growth inhibition [5, 8]",growth inhibition ([5]; at 50.0 µM),"growth inhibition [6, 7]","growth inhibition [6, 8]",growth inhibition ([6]; at 50.0 µM)
C/C(=N\NS(=O)(=O)c1ccc(C)cc1)C(CN1CCOCC1)C(c1ccccc1)c1c(O)c2ccccc2oc1=O (configuration not stated),15%,15%,88.5% (active),4%,4%,85.8% (active),15%,15%,87.4% (active),5%,5%,89.2% (active),3%,3%,83.7% (active),9%,9%,87.6% (active)
O=P(O/C(=C\c1ccccc1)c1ccccc1)(c1ccccc1)c1ccccc1,18%,96% (active),96.8% (active),17%,98% (active),98.3% (active),15%,98% (active),98.2% (active),8%,97% (active),96.2% (active),11%,97% (active),97% (active),7%,97% (active),93.7% (active)
CN1CN(c2ccccc2)C2(CCN(C3Nc4ccccc4O3)CC2)C1=O (configuration not stated),7%,33%,40%,2%,26%,44.5%,-1%,30%,58.5%,31%,42%,35%,-16%,-4%,50.8%,10%,57%,45.6%
CC[CH2][Sn]([CH2]CC)([CH2]CC)[CH2]CCBr,98% (active),99% (active),99.5% (active),99% (active),100% (active),99.7% (active),99% (active),100% (active),99.6% (active),99% (active),98% (active),99.3% (active),99% (active),99% (active),99.7% (active),99% (active),99% (active),99.5% (active)
CC/C(=C/c1ccc2c(c1)OCO2)[N+](=O)[O-],89% (active),99% (active),99.3% (active),59%,99% (active),99.8% (active),68%,99% (active),99.7% (active),28%,100% (active),99.1% (active),83% (active),99% (active),98.5% (active),66%,99% (active),99.4% (active)
C[n+]1c(/C=C/c2ccc(O)c3ncccc23)[se]c2ccccc21,22%,93% (active),93.4% (active),2%,90% (active),93.5% (active),24%,91% (active),92.3% (active),11%,88% (active),92% (active),2%,91% (active),93% (active),43%,90% (active),93.4% (active)
C/C(=N\Nc1ccccn1)C1CC[N-]C2C(O)CCCC12.C/C(=N\Nc1ccccn1)C1CC[N-]C2C(O)CCCC12.[Cu+2] (configuration not stated),98% (active),98% (active),99% (active),99% (active),99% (active),99.5% (active),98% (active),99% (active),99.4% (active),98% (active),97% (active),98.9% (active),99% (active),98% (active),99% (active),99% (active),98% (active),99.3% (active)
COC12C(COC(C)=O)C3=C(C(=O)C(C)=C(N4CCCCC4)C3=O)N1CC1NC12 (configuration not stated),93% (active),97% (active),89.5% (active),96% (active),95% (active),91.7% (active),79% (active),97% (active),90.5% (active),93% (active),97% (active),86.6% (active),67%,96% (active),88% (active),98% (active),97% (active),90% (active)
O=c1oc2ccccc2c(O)c1C(C/C(CCN1CCCC1)=N\Nc1ccccc1)c1ccccc1 (configuration not stated),3%,3%,86.3% (active),-2%,-2%,80.7% (active),1%,1%,87.8% (active),8%,8%,81.3% (active),-13%,-13%,81.7% (active),-6%,-6%,83.9% (active)
